Laboratory results reported in PubChem BioAssay (Tox21).
Inconclusive results are not listed. A call without a number means that no potency is given here. Unmarked numbers belong to inactive results. Activity calls are given as the source filed them. The call rests on the fitted dose curve.

test: p53 small molecule agonists, cell-based qHTS assay: qHTS cell viability counter screen (AID 1963581); settings: p53RE-bla HCT-116 viability, ATP luminescence, 16 h; series mostly up to 66 µM; further: nearly all actives have a fitted effect of over 45% in size
Text: National Center for Advancing Translational Sciences [NCATS]
Division of Preclinical Innovation [DPI]
U.S. Environmental Protection Agency [EPA]
National Institutes of Environmental Health Sciences [NIEHS]
National Toxicology Program [NTP]
U.S. Food and Drug Administration [FDA]
p53, a tumor suppressor protein, is activated following cellular insult, including DNA damage and other cellular stresses. The activation of p53 regulates cell fate by inducing DNA repair, cell cycle arrest, apoptosis, or cellular senescence. The activation of p53, therefore, is a good indicator of DNA damage and other cellular stresses. The CellSensor p53RE-bla HCT-116 cell line (Invitrogen) contains a stably integrated beta-lactamase reporter gene under control of the p53 response elements. The activation of the reporter gene under culture conditions can be detected by fluorescence intensity. This cell line was used to screen the Tox21 compound library in a 1536-well plate format and to identify agonists that activate the p53 signaling pathway. The cytotoxicity of the Tox21 compound library against the p53 RE-bla HCT-116 cell line was tested in parallel by measuring the intra cellular ATP content in the same wells.
Tox21 Assay Protocol Summary:
The p53RE-bla cells were dispensed at 4,000 cells/5 ul/well in 1536-well black wall/clear bottom plates using a Multidrop dispenser. After the assay plates were incubated at a 37 C/5% CO2 incubator for 5 hours, 23 nL of compounds dissolved in DMSO, positive controls or DMSO only was transferred to the assay plate by a pin tool. The plates were incubated at 37 C for 16 hours. After 1 uL of LiveBLAzerTM B/G FRET substrate was added using a Flying Reagent Dispenser, the plates were incubated at room temperature for 2 hours, and fluorescence intensity was measured by an Envision plate reader. For cell viability readout that measures cytotoxicity, 4 ul/well of CellTiter-Glo reagent was added into the assay plates using a Flying Reagent Dispenser. After 30 min incubation at room temperature, the luminescence intensity in the plates was measured using a ViewLux plate reader.

SMILES | Potency | activity change, negative = cytotoxicity
O=C1NCC2(CCN(CCc3ccccc3)CC2)O1 | inactive | –
NCCN1CCOCC1 | inactive | –
C/C=C/C=C/C=O | inactive | –
C=CC(=O)N1CCOCC1 | inactive | –
Nc1ccc([N+](=O)[O-])c(N)c1 | inactive | –
CC(C)(C)C(O)/C=C/c1ccc2c(c1)OCO2 (stereo not given) | inactive | –
Cc1c2ccccc2c(C)c2c1ccc1ccccc12 | inactive | –
O=C(/C=C/c1ccccc1)NCCO | inactive | –
COC(=O)C1=C(C)NC(C)=C(C(=O)OC)C1c1ccccc1[N+](=O)[O-] | inactive | –
c1ccc2sc(SN3CCOCC3)nc2c1 | inactive | –
OC/C(Br)=C(\Br)CO | inactive | –
COc1ccc(CCN(C)CCCN2CCc3cc(OC)c(OC)cc3CC2=O)cc1OC | inactive | –
CN(C)C(=O)Nc1ccccc1 | inactive | –
CNC(C)=O | inactive | –
Cc1ccc(C)c([N+](=O)[O-])c1 | inactive | –
CC(=O)CCC1=C(C)CCCC1(C)C | inactive | –
CCC(C)O (stereo not given) | inactive | –
C#C[C@]1(O)CC[C@H]2[C@@H]3[C@H](C)CC4=C(CCC(=O)C4)[C@H]3CC[C@@]21C | inactive | –
CC(CC=O)c1ccccc1 (stereo not given) | inactive | –
CCNC(=O)NCc1cccc(Cl)c1 | inactive | –

SMILES | Potency | activity change, negative = cytotoxicity
CS(=O)(=O)c1ccc([C@@H](O)[C@@H](CF)NC(=O)C(Cl)Cl)cc1 | inactive | –
CCc1cccc2c(CCO)c[nH]c12 | inactive | –
CCN(Cc1cccc(S(=O)(=O)O)c1)c1ccc(C(=C2C=CC(=[N+](CC)Cc3cccc(S(=O)(=O)[O-])c3)C=C2)c2ccccc2)cc1 | inactive | –
CC1CN(c2cc3c(cc2F)c(=O)c(C(=O)O)cn3-c2ccc(F)cc2F)CCN1 (stereo not given) | – | 22.9% [at 5.99 µM]
CC(C)COC(=O)CCCCC(=O)OCC(C)C | inactive | –
C=C(C)C(=O)OCCOCCOC(=O)C(=C)C | inactive | –
CCCCCCC[N+](CC)(CC)CCCCc1ccc(Cl)cc1 | inactive | –
CN(C)CCOc1ccccc1Cc1ccccc1 | inactive | –
Cc1c(C)n(Cc2ccccc2)c2ccc(C(=O)OCCN(C)C)cc12 | inactive | –
Cc1cccc(C)c1NC(=O)CN1CCN(CCCC(c2ccc(F)cc2)c2ccc(F)cc2)CC1 | inactive | –
C=CC(=O)Nc1cc2c(Nc3ccc(F)c(Cl)c3)ncnc2cc1OCCCN1CCOCC1 | inactive | –
Nc1ccc(N=Nc2ccc(N)cc2)cc1 | inactive | –
C=C/C=C/C=C/CCCCC | – | -4.28% [at 13.5 µM]
O=CO | – | -6.99% [at 5.99 µM]
Brc1c2ccccc2c(Br)c2ccccc12 | – | 12.6% [at 5.99 µM]
O=C(O)[C@@H]1CSCN1 | inactive | –
CCCCCCCCCCO[C@@H]1O[C@H](CO)[C@@H](O)[C@H](O)[C@H]1O | inactive | –
O=C(Cl)c1cccc([N+](=O)[O-])c1 | inactive | –
C=C(C)[C@@H]1CC=C(C)CC1 | inactive | –
CC(C)(C)C1CCC(CC2=C(O)c3ccccc3C(=O)C2=O)CC1 (stereo not given) | inactive | –
